According to PubChem BioAssay AID1220 (Sanford-Burnham Center for Chemical Genomics, 2008):
Screen size: about 190,000 compounds; about 1,300 (0.68%) were called active. For the sample, actives were picked, then their nearest neighbours and some compounds at random. A number with no mark means an inactive call. No stated cut-off is given here; in the data, active means inhibition above about 50%; inactive means the rest.

These molecules were tested against Mannose-6-phosphate isomerase (Homo sapiens) (UniProt P34949) (assay: human PMI inhibitors, high substrate, primary screen, biochemical, fluorescence intensity, high mannose 6-phosphate (AID 1220)). Details: recombinant PMI enzyme, coupled fluorescence intensity; at 20 µM; stronger effect = higher value.
Mannose-6-phosphate isomerase (Homo sapiens), sequence (P34949 whole entry, looked up): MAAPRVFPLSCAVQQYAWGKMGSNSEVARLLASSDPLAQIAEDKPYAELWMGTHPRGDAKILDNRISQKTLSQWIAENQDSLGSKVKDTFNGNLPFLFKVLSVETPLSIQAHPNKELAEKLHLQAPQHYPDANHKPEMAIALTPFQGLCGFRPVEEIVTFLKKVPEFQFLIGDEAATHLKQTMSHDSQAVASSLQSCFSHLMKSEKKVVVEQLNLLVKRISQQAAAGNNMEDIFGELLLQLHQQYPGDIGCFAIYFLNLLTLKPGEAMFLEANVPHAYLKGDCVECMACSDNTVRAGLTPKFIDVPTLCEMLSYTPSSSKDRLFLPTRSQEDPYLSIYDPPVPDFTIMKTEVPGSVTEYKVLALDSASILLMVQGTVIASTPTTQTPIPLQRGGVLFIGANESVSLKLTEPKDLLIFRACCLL

In order of rising inhibition:
1. O=C(O)c1ccc(N2Cc3ccccc3C2)cc1O  -70.5%
2. COc1ccc(-c2csc(Cc3nnc(N4CCOCC4)n3-c3ccccc3)n2)cc1OC  -41%
3. CCOC(=O)C1=C(C)Nc2ncnn2C1c1ccccc1F (stereo unspecified)  -19.1%
4. CC(Sc1nnc(NC2CCCCC2)s1)C(=O)Nc1ccc2c(c1)C(=O)c1ccccc1C2=O (stereo unspecified)  -14.7%
5. O=C(N/N=C/c1coc2ccccc2c1=O)c1cn(-c2ccccc2)nc1-c1ccc(F)cc1  -12.2%
6. O=C(CCNC(=O)c1ccccc1)Oc1ccc([N+](=O)[O-])cc1  -10.4%
7. CCOc1ccc(C(CC(=O)O)NC(=O)c2cccs2)cc1OC (stereo unspecified)  -10.3%
8. CC(NC(=O)c1cc2ccccc2o1)c1ccccc1 (stereo unspecified)  -9.3%
9. CC1(c2ccccc2)CC2CC(c3ccccc3)N1O2 (stereo unspecified)  -7.9%
10. Cc1[nH]c2ccccc2c1/C=N/NC(=O)Nc1ccccc1  -7.2%
11. CCCCC/C=N\NC(=O)Cc1ccc([N+](=O)[O-])cc1  -6.9%
12. O=C(Nc1nccs1)c1ccc(CSc2nnnn2-c2ccccc2)cc1  -6.7%
13. O=C(NC1Cc2ccccc2C1)c1cc(COc2ccc(F)cc2Cl)on1  -6.1%
14. CCOc1ccc2oc(C(=O)NC3CCN(Cc4ccccc4)CC3)c(C)c2c1  -4.4%
15. CCOC(=O)N/C(N)=N/c1nc2ccccc2s1  -3.7%
16. CCOC(=O)/C(C#N)=C\c1ccc(OC)c(OC)c1  -3.6%
17. CCn1c(SCC(=O)N2CCCCC2C)nc2ccsc2c1=O (stereo unspecified)  -3.6%
18. CCOC(=O)Nc1ccc2c(c1)N(C(=O)OC)c1ccccc1CC2  -3.2%
19. COc1ccccc1Sc1nc(-c2ccccn2)ncc1OC  -3.1%
20. CCCc1n(CC)c2ccccc2[n+]1CC(O)COC1CCCCC1 (stereo unspecified)  -2.9%
21. CCn1cc(C(=O)NCCCN2CCN(C)CC2)c(=O)c2cc(S(=O)(=O)N3CCc4ccccc4C3)ccc21  -2.9%
22. O=C(N/N=C/c1c[nH]c2ccccc12)c1cc(-c2ccccc2)n[nH]1  -2.4%
23. O=C(O)C1C(c2ccccc2)C(C(=O)Oc2ccccc2)C1c1ccccc1 (stereo unspecified)  -2.4%
24. COc1ccc(NC(=O)/C(N=Nc2cc(S(=O)(=O)Nc3ccc(OC)cc3)ccc2OC)=C(\C)O)cc1  -1%
25. Cc1cc(NC(=O)COC(=O)c2ccco2)no1  -0.8%
26. C=CCn1c(SCC(=O)c2ccc(Cl)cc2)nnc1-c1ccc2c(c1)OCO2  -0.6%
27. CCN1CCc2c(C#N)c(NCc3ccccc3)nc(N(CC)CC)c2C1  0.8%
28. COc1ccc(Nc2n[nH]c(N)c2C(N)=O)cc1  1.4%
29. COC(=O)c1c(NC(=O)CN2C(=O)c3ccccc3C2=O)sc(Cc2ccc3c(c2)OCO3)c1C  1.6%
30. CCOC(=O)N1CCN(S(=O)(=O)c2ccc(C(=O)NNc3nc4c(C)cccc4s3)cc2)CC1  1.7%
31. CN(C(=O)c1cccnc1)c1nnc(-c2ccccn2)s1  2%
32. CCOC(=O)c1c(C)[nH]c2cc(Br)c(O)cc12  2.1%
33. O=C(CC1(O)C(=O)N(Cc2cccc3ccccc23)c2ccccc21)c1cccnc1 (stereo unspecified)  2.3%
34. Cc1c(Cc2ccc3c(c2)OCO3)sc(NC(=O)c2ccccc2)c1C(N)=O  2.7%
35. CCCCCCN1C(=O)C(O)=C(C(C)=O)C1c1ccc(Cl)cc1 (stereo unspecified)  3.1%
36. Cc1ccc(C2=NN(CC(=O)NCc3cccs3)C(=O)CC2)cc1  3.3%
37. Nc1[nH]nc2nc(NCc3ccccc3)c3c(c12)CCN(Cc1ccccc1)C3  3.5%
38. CCOc1ccc(C(=O)NCC(=O)Nc2ccc(N3CCOCC3)cc2)cc1OCC  3.6%
39. C/C(=N/Nc1nc(-c2ccccc2)cc(-c2ccccc2)n1)c1ccc(N)cc1  3.6%
40. CCCn1c(SCc2ccccn2)nc2c1c(=O)n(C)c(=O)n2C  4.6%
41. CCOC(=O)/C(C#N)=C/c1ccc(OC)c(OC)c1  5%
42. COc1ccc2[nH]c(=O)c(CN(Cc3cccs3)C(=S)Nc3cccc(C)c3)cc2c1  5%
43. CCS(=O)(=O)c1ccc(-c2csc(-c3ccccc3Cl)n2)c(Cl)c1Cl  5.5%
44. COc1cc(SC)ccc1C(=O)N1CCN(c2ccccc2)CC1  5.9%
45. CCOC(=O)c1c(C)[nH]c2ccc(O)cc12  6%
46. N#CC1=C(N)SC(N)=C(C#N)C1c1c(Cl)cccc1Cl  6%
47. O=C(Cn1ccc([N+](=O)[O-])n1)N1CCc2ccccc21  6.2%
48. O=C(CN1N=C(c2ccccc2)CCC1=O)NCc1cccs1  6.5%
49. O=C(CN1CCN(C(=O)N2CCCCC2)CC1)Nc1ccc(F)cc1  6.5%
50. N#Cc1c(N2CCCCC2)nc(N2CCCCC2)c2c1CCN(Cc1ccccc1)C2  8%
51. COc1cc(OC)cc(-c2nnc(SCc3c(F)cccc3Cl)o2)c1  8.3%
52. Cc1ccc2oc(=O)c(/C=C(\O)CC(C)C)nc2c1  10.4%
53. O=C1NC(CCc2ccccc2)C(=O)N1Cc1ccc(Br)cc1 (stereo unspecified)  10.5%
54. Nc1cc(-c2cccc(Br)c2)nn1Cc1ccccc1  11.2%
55. CS(=O)(=O)N(Cc1ccccc1)c1ccc(C(=O)N2CCOCC2)cc1  11.2%
56. CN(CC(=O)N1CCCCC1)S(=O)(=O)c1cccc2cccnc12  13.4%
57. CC(C)CCNc1nc(N2CCCC2)c2c(c1C#N)CCN(C)C2  14.4%
58. CSc1ccccc1NC(=O)CO/N=C(\C)c1cc2ccccc2o1  14.6%
59. COc1ccc(NC(=O)/C(=C\c2cc(OC)c(OC)cc2[N+](=O)[O-])NC(=O)c2ccccc2)cc1  15.2%
60. CCS(=O)(=O)c1ccc2oc(=O)c(/C=C(\O)c3ccc(Cl)cc3)nc2c1  17.4%
61. CC1=C(C#N)C(=O)NC(=O)/C1=C/c1ccc(-c2ccc(S(N)(=O)=O)cc2)o1  18.1%
62. COc1ccc(O)c(C=Nc2cc(NC(C)=O)c(Cl)cc2Cl)c1  19.4%
63. CSc1nsc(/C=C/Nc2ccc(F)cc2F)c1C#N  21.4%
64. COc1ccc(N2CCN(C(=O)c3ccc(SC)cc3OC)CC2)cc1  21.7%
65. CC(C)C(=O)NC(c1cccc([N+](=O)[O-])c1)c1c(O)ccc2ccccc12 (stereo unspecified)  26.6%
66. COc1cc(/C=C(/NC(=O)c2ccccc2)C(=O)Nc2ccccc2)c([N+](=O)[O-])cc1OC  27.2%
67. COc1ccc(CN2CCNC(=O)C2CC(=O)N2CCCCO2)c(OC)c1 (stereo unspecified)  27.5%
68. CC(C)OCc1c(C(=O)OC/C(O)=C(\C#N)c2nc3ccccc3[nH]2)oc2ccccc12  28.4%
69. CCCCC(=O)NC(c1ccco1)c1c(O)ccc2ccccc12 (stereo unspecified)  30.3%
70. CCN1CCc2c(C#N)c(N3CCCCC3)nc(NCc3ccccc3)c2C1  32.5%
71. CCCC(=O)NC(c1ccco1)c1c(O)ccc2ccccc12 (stereo unspecified)  33.6%
72. CC(=O)NC(c1ccc([N+](=O)[O-])cc1)c1c(O)ccc2ccccc12 (stereo unspecified)  34.2%
73. CCOC(=O)C1Sc2ccccc2NC1=O (stereo unspecified)  36.5%
74. C=CCNc1nc(N2CCOCC2)c(C#N)c2c1CN(C)CC2  37.3%
75. CSc1nsc(/C=C/Nc2ccc(C)c(C)c2)c1C#N  40.1%
76. CC(=O)Nc1cc(N=Cc2ccc(O)cc2O)c(Cl)cc1Cl  44.8%
77. CCc1ccc(NC(=O)CO/N=C(\C)c2cc3ccccc3o2)cc1  45%
78. COc1ccc(CN2CCNC(=O)C2CC(=O)N2CCCCO2)cc1OC (stereo unspecified)  45.9%
79. CC1=C(C#N)C(=O)NC(=O)/C1=C\c1ccc(-c2ccc(C)cc2[N+](=O)[O-])o1  48.6%

For `CCOC(=O)c1c(C)[nH]c2c1cc(O)c1ccccc12`, the inhibition was 61.2% (active).
`CCOC(=O)/C(C#N)=C\c1cc(OC)c(OC)cc1[N+](=O)[O-]` was tested, and the inhibition was 69.6% (active).
With `COc1cc(/C=C(\C#N)C(=O)Nc2ccc3ccccc3c2)c([N+](=O)[O-])cc1OC` the inhibition was 67% (active).
`CC(C)C(=O)NC(c1ccco1)c1c(O)ccc2ccccc12` (stereo unspecified) was tested, and the inhibition was 56.9% (active).
For `CC(C)C(=O)NC(c1ccc([N+](=O)[O-])cc1)c1c(O)ccc2ccccc12` (stereo unspecified), the inhibition was 59.5% (active).
In the case of `CC(=O)Nc1cc(Cl)c(N=Cc2ccc(O)cc2O)cc1Cl`, the inhibition was 63.3% (active).
`COc1cc(SC)ccc1C(=O)N1CCN(c2ccc(O)cc2)CC1` was tested, and the inhibition was 55.8% (active).
For `CCc1cccc(C)c1NC(=O)CO/N=C(\C)c1cc2ccccc2o1`, the inhibition was 60.5% (active).
`COc1cc(CN2CCNC(=O)C2CC(=O)N2CCCCO2)cc(OC)c1` (stereo unspecified) was tested, and the inhibition was 52% (active).
With `CC(C)C/C(O)=C/c1nc2cc(Cl)ccc2oc1=O` the inhibition was 55.1% (active).
For `O=C(CN1N=C(c2ccc(Cl)cc2)CCC1=O)NCc1cccs1`, the inhibition was 59.2% (active).
For `CSc1nsc(/C=C/Nc2ccc(O)cc2C)c1C#N`, the inhibition was 65.8% (active).
In the case of `CCOC(=O)c1c(NC(=O)CN2C(=O)c3ccccc3C2=O)sc(Cc2ccc3c(c2)OCO3)c1C`, the inhibition was 51.5% (active).
With `CC1=C(C#N)C(=O)NC(=O)/C1=C\c1ccc(-c2cc(C)c(C)cc2[N+](=O)[O-])o1` the inhibition was 52.8% (active).
With `C=CCNc1nc(N2CCCCC2)c(C#N)c2c1CN(Cc1ccccc1)CC2` the inhibition was 55.6% (active).
For `CN1CCc2c(C#N)c(N3CCCCC3)nc(NCc3ccccc3)c2C1`, the inhibition was 53% (active).
With `N#Cc1c(NCCN)nc(NCc2ccccc2)c2c1CCN(Cc1ccccc1)C2` the inhibition was 52.6% (active).
